Source: PubChem BioAssay (several laboratories)
Vif imaging: inhibitors of HIV Vif. HEK293T cells, Vif self-association by quenched fluorescence, imaging, 24 h. inhibition, % at 7.49 µM. hit rate 0.35% among 340,000. AID 602346; in the data active = inhibition above about 50%, passing the limit was not always enough; inconclusive = no clear call, values can overlap the other calls; inactive = below about 31%
ABCB6 inh 2: inhibitors of human ABC transporter ABCB6; hit rate 0.19% among 360,000; AID 602162; K562-ABCB6 porphyrin accumulation, flow cytometry, 1 h; active compounds read low; fluorescence ratio to DMSO, % at 10 µM;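 active = fluorescence ratio to DMSO below 75%, the collection mean minus 3 SD; inconclusive = too few cells collected in the well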;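 also: signal is porphyrin accumulated inside mitochondria; 100% equals median channel fluorescence of DMSO control wells; lower ratio means ABCB6 inhibition with less porphyrin fluorescence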
Myeloid diff 2: promotes myeloid progenitor differentiation. hit rate 1% among 360,000. calls only at 10 µM. ER-HoxA9 myeloid progenitors, lysozyme-GFP differentiation, flow cytometry;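 active = normalized GFP-positive differentiation at or above the plate's own cutoff, the solvent-only control mean plus 3 SD; inconclusive = no clear call, values can overlap the other calls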;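 also: cells exposed to compound for four days before flow analysis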
RAD54 branch: inhibitors of human RAD54 branch migration; inhibition, % at 10.4 µM; Q92698; hit rate 0.14% among 360,000; RAD54 Holliday junction branch migration, FAM/BHQ fluorescence;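 active = mean normalized replicate activity at least 40 and at least half of replicates scoring 40 or more; inconclusive = only one of the two criteria met; inactive = mean below 40 and under half of replicates reaching 40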;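 also: 0% = median of neutral control wells and 100% = median of positive control wells; inhibitors cause a drop in the FAM fluorescence signal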
Glyco luc inh: blocks N-linked glycosylation in D54 reporter cells; D54 ERlucT glycosylation luciferase reporter, 24 h; percent of 100 nM tunicamycin response; reporter increase, % at 12.5 µM; hit rate 0.23% among 360,000; AID 588692;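 active = mean luciferase reporter signal, scaled so untreated is 0 and the glycosylation-blocking control 100, at or above a set limit in every replicate; inconclusive = mean reaches the limit but not every replicate does; inactive = mean below the limit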;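 also: luciferase carries N-glycosylation sites so blocking glycosylation raises the light; 0% = median of neutral control wells and 100% = median of 100 nM tunicamycin wells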
Myeloid diff CP1: myeloid differentiation induction. shares compounds with Myeloid diff 2. ER-HoxA9 myeloid progenitors, GFP/Mac1 double-positive flow. calls only. hit rate 2% among 2,300. AID 651706;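 active = share of green or green-and-red cells above 9 and 9% in run 1 or 4 and 3% in run 2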
GFP autofluor: compound fluorescence in myeloid differentiation counter-screen; fluorescence response, % (concentration not given with the values); ER-HoxA9 myeloid progenitors, no estrogen, GFP autofluorescence flow cytometry; vehicle wells 0%, positive control 100%; hit rate 7.4% among 2,300; shares compounds with Myeloid diff 2;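 active = over 5% cells positive for green fluorescent reporter, or over 2% positive for both it and APC stain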;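 also: range taken on the double positive population between DMSO and positive control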
The depositor's hits bear a star; i = inactive; u = inconclusive; x = no result shown; + = active, no number. Sampled rows, rich in hits. Any-hit rate of the full collection: about 1.6%.

SMILES	Vif imaging	ABCB6 inh 2	Myeloid diff 2	RAD54 branch	Glyco luc inh	Myeloid diff CP1	GFP autofluor
Cc1ccc(O)c(NC(=O)CCC2CCCCC2)c1	15	102	i	x	2	i	0
CCc1ccc(NC(=O)CCCN2C(=S)NC(C)(C)CC2C)cc1 (stereo unspecified)	-1	93	i	6	0	x	x
Cc1ccc(-c2cnc3c(c2)C(=O)N([C@H](C)CO)C[C@@H](C)[C@@H](CN(C)C(=O)Cc2ccccc2)O3)cc1	-1	97	i	-5	2	i	0
CCOC(=O)c1c(NC(=O)c2nn(CC)cc2Br)c(C#N)cn1-c1ccccc1	x	90	+	0	-7	+	0
CCOC(=O)c1c(NC(=S)Nc2ccc(Cl)cc2)sc2c1CCN(C)C2	22	95	+	13	0	i	47*
C[C@H]1CN([C@@H](C)CO)C(=O)CCCn2nncc2CO[C@@H]1CN(C)S(=O)(=O)c1ccccc1F	x	x	x	6	x	x	x
COc1ccc(CCN2C(=O)C=CC2=O)cc1OC	3	94	x	x	-7	x	x
Cc1ccc(C(=O)NC(=S)c2c(C)cc3ccccn23)cc1	5	92	+	-7	-1	i	11*
O=c1[nH][nH]cc1C=Nc1cc(Cl)ccc1O	13	111	i	x	-2	i	0
C[C@H]1CN([C@@H](C)CO)C(=O)c2cc(C#Cc3ccccc3F)cnc2O[C@@H]1CN(C)C(=O)Cc1cccnc1	x	x	x	-8	x	x	x
COCCNC(=O)c1cc2c(=O)n(C)c3ccccc3c2n1C	-6	100	i	-5	3	x	x
COc1cc(C(=O)NCCC(=O)NCCc2ccc(Cl)cc2)cc(OC)c1OC	-2	103	i	x	2	x	x
